Most compounds without a hit are left out; they make up all but 21% or so of the library.
HCV inh = HCV inhibition; hit rate 3.4% among 340,000; Potency, µM (top dose mostly 41.8 µM), for the others: at the top dose activity change, negative = inhibition, usual class: inhibitors; Huh7.5.1 HCVcc-Cre infection, luciferase reporter, 44 h; also: potency is read from the fitted curve at half-maximal effect; % is scaled to controls: 0 for no effect and ±100 for the full control effect
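Seed cells (1,000/well) for 4 h; treat with compound and infect with HCVcc-Cre, moi about 0.5. Incubate 44 h, then detect luciferase activity.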
CHX counter = counter-screen for Shiga toxin inhibitors: cycloheximide protein synthesis inhibition | hit rate 12% among 300,000 | cell reporter, cycloheximide protein synthesis inhibition counterscreen | AID 2314 | max response, %; in the data active = max response mostly above about 13%, no sharp cut-off; inactive = mostly below about 14%; also: read at 38.3 µM for the half of the compounds with a filed dose; 0% is about no effect
Pf growth 96h = P. falciparum growth inhibition at 96 hour, primary screen for plastid delayed-death inhibitors. hit rate 6.9% among 320,000. Potency, µM (highest dose often 28.7 µM), for the others: at the highest dose activity change, negative = inhibition, most hits filed as inhibitors. P. falciparum luciferase reporter growth, 96 h; also: potency is read from the fitted curve at half-maximal effect; % is scaled to controls: 0 for no effect and ±100 for the full control effect
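Infected RBCs, 2% Hct / 0.05% parasitemia final; luciferase-reporter P. falciparum; cpd 96 h, 37 C, 5% CO2; luciferase detection reagent; luminescence.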
Pf growth 48h = P. falciparum growth inhibition at 48 hours (one generation). P. falciparum luciferase growth in erythrocytes, 48 h. hit rate 5.9% among 310,000. Potency, µM (doses to about 28.7 µM), for inactives: at the highest dose activity change, negative = inhibition, actives largely listed as inhibitors; also: potency is read from the fitted curve at half-maximal effect; % is scaled to controls: 0 for no effect and ±100 for the full control effect
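Erythrocytes infected with P. falciparum carrying an integrated firefly luciferase reporter (2% hematocrit, 0.1% parasitemia final) were exposed to compounds in RPMI 1640 with 0.5% Albumax at 37 C, 5% CO2. Growth inhibition was scored as reduced luminescence.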
HCMV antiviral = inhibitors of human cytomegalovirus | HFF cells, HCMV-luciferase reporter, 72 h; active compounds read low | activity change, negative = inhibition, % at 57.5 µM | hit rate 4.5% among 410,000 | AID 1259415; in the data active = activity change below about -60%; inconclusive = no clear call, values can overlap the other calls; inactive = above about -39%; also: % is scaled to controls: 0 for no effect and ±100 for the full control effect
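Screen run at 2 compound doses on HFFs infected with reporter HCMV, MOI 1 PFU/cell. Luciferase activity from cell lysates at 72 h post infection gave inhibition relative to buffer-only and Salinomycin wells.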
Shiga toxin inh = inhibitors of Shiga toxin in Vero cells | Vero cells, Shiga toxin protein synthesis inhibition reporter | hit rate 9.2% among 290,000 | inhibition, % at 38.7 µM; in the data active = inhibition mostly above about 28%, no sharp cut-off; inactive = mostly below about 43%; also: 0% is about no effect
An asterisk follows results filed as active; i = inactive; ? = inconclusive; . = no result shown; + = active, no number; [ ] = remark or other dose. Unless noted, calls follow the shape of the dose curve; as a rule, active = well fitted inhibition curve with a large enough effect; inconclusive = small, poorly fitted or top-dose-only effect, or another doubt; inactive = no such curve, though single readings can be large or run the other way.

SMILES | HCV inh | CHX counter | Pf growth 96h | Pf growth 48h | HCMV antiviral | Shiga toxin inh
C=C1C(=O)C23C(O)C1CCC2C12CCCC(C)(COC(C)=O)C1C(O)C3(O)OC2 (stereo not drawn) | 3.5µM* | . | . | . | -2 | .
Cc1ccc(/C=C(\C#N)c2nc3ccccc3[nH]2)s1 | ? | 49* | 1.7µM* | ? | 170 | 53*
Cc1ccc(NC(=O)c2ccc(N(Cc3ccccc3)S(C)(=O)=O)cc2)cc1 | . | . | . | . | 21 | .
COc1ccc(-c2cc3ccccc3n2CC(O)CN2CCCCC2)cc1 (stereo not drawn) | -8% | -1 | ? | -21% | -81* | -12
CCc1nn(CC(=O)NCc2cccc(OC)c2)c(=O)c2cc3cc(F)ccc3n12 | . | . | . | . | 8 | .
COc1cccc(C(=O)Nc2c3c(nn2-c2ccc(Cl)cc2)CS(=O)(=O)C3)c1 | . | . | . | . | -8 | .
COc1cc(-c2c(C#N)c(N)nc3c2c(C)nn3-c2ccc(C)c(C)c2)cc(OC)c1OC | ? | 10 | -22%[5.75 µM] | 4.7µM* | 136 | 12
CCC1=Nc2cc(C(=O)NCc3ccco3)ccc2Sc2ccccc21 | ? | 8 | 11% | 7.4µM* | -3 | 23
CN1C(=O)COCc2cc(-c3ccc(F)c(Cl)c3)ccc21 | . | . | . | . | 52 | .
C#CCOCCOCCOCCNc1nc(N2CCN(C(=O)[C@H](CCCN=C(N)N)n3cc(C(N)[C@@H](C)CC)nn3)CC2)nc(N2CCN(C(=O)[C@H](CCCCN)n3cc([C@@H](N)CC(N)=O)nn3)CC2)n1 (stereo partly drawn) | ? | . | . | . | 16 | .
Cc1nnsc1C(=O)NC1CCCc2c1cnn2-c1cc(F)cc(F)c1 (stereo not drawn) | . | 8 | 50% | -8% | 79 | 11
Cc1ccc(NC(=O)c2nsc(Cl)c2Cl)cc1 | 4% | 56* | 318% | 140% | 171 | 70*
COc1ccc(-c2noc(CSc3nnc(-c4ccncc4)n3-c3ccc(C)c(C)c3)n2)cc1 | . | . | . | . | -3 | .
C/C(N)=C(/C#N)C(=O)CSc1nc2ccccc2c(=O)n1Cc1ccc(C)cc1 | -8% | 9 | ? | ? | ? | 13
COCCNC(=O)c1ccc2c(c1)ncn2-c1cc(C)ccc1OC | . | . | . | . | -11 | .
CC(=O)N1CCC(=NNC(=O)c2cccs2)CC1 | 11% | 55* | 28% | 32% | 2 | +
O=C(N/N=C/c1cccc([N+](=O)[O-])c1)c1ccc(Br)cc1 | -14% | -4 | 14% | 11% | 11 | 9
CCC1CCc2sc(C(=O)N3CCCN(C)CC3)cc2C1 (stereo not drawn) | 11% | 23* | 103% | -5% | -13 | 19
CCOc1ccc(Cn2nnc(-c3ccc(S(C)(=O)=O)cc3)n2)cc1OCC | 2% | . | 0.93µM* | ? | 34 | .
O=C(CCC(=O)OCC(=O)c1ccc(Br)cc1)NC1CCCCC1 | 15% | -1 | . | -7% | -18 | -6
Cc1cc2c(c(=O)o1)C1O[C@](CCCCN3C(=O)c4ccccc4C3=O)(Cc3cc(C#N)ccc31)O2 | . | -1 | ? | ? | . | i
CCc1ccc(/C=N/Nc2ncnc3nc[nH]c23)cc1 | 10% | 40* | -7% | -44% | 36 | 82*
COc1ccc(C(=O)Nn2c(SCC(=O)NC3CCCC3)nc3ccccc3c2=O)cc1 | 6% | 69* | i | 306% | -22 | 46
COc1ccc(S(=O)(=O)N2N=C(c3ccc(NS(C)(=O)=O)cc3)CC2c2ccco2)cc1 (stereo not drawn) | 4% | 6 | -10% | -22% | -25 | 23
Cc1ccc(C(=O)Nc2cccc(C(=O)O)c2)cc1S(=O)(=O)N1CCOCC1 | 33% | 24* | . | 244% | 72 | 39
SMILES | HCV inh | CHX counter | Pf growth 96h | Pf growth 48h | HCMV antiviral | Shiga toxin inh
Cc1cc(N/N=C/c2ccc(O)cc2O)nc(-c2ccccc2O)n1 | ? | 59* | ? | 2.6µM* | . | +
Cc1ccc(C(=O)c2c[nH]cc2-c2ccccc2)cc1 | -14% | 17* | 38% | 12% | 10 | -32
COC(=O)c1ccc(N2CC3CNC(=O)C2(C(=O)OC)N3C)cc1 (stereo not drawn) | 18% | . | . | . | 2 | .
Cn1ccc(C(=O)OCC(=O)c2ccccc2)n1 | 16% | 17* | 38% | 36% | 22 | 59
COc1ccc(NC(=O)c2onc(C)c2Cl)cc1OC | -6% | 51* | 16% | . | -19 | 49*
Cc1ccc(NC(=O)CNCc2ccccc2)c(Br)c1 | -4% | 16* | ? | 122% | 10 | 157*
COc1ccc2cc3c(N)nn(C(=O)c4ccc(Cl)c([N+](=O)[O-])c4)c3nc2c1 | -5% | -3 | 11% | -25% | -91* | -17
Cc1nn(-c2ccc(F)cc2)c(Cl)c1/C=C(\CCC(=O)O)c1nc2ccccc2s1 | 20% | -4 | 1% | 1% | 45 | -11
COc1ccccc1OCCC(=O)NCc1ccc2c(c1)OCO2 | 8% | 13 | -26% | 18% | 36 | 45
COc1cccc(C=NNc2nc3ccccc3s2)c1OC | ? | . | . | . | 50 | .
O=C(CSc1nc2ccccc2n1Cc1cccc(F)c1)N1CCN(c2ccc(F)cc2)CC1 | . | . | . | . | -2 | .
CCCNC(=O)c1cc(-c2ccc(OC)cc2)n(CCCOC)c1C | 15% | -1 | 39% | 2.1µM* | -25 | -13
NC(=O)CC(NC(=O)Cc1cccc2ccccc12)c1ccc(NC2CCCCCC2)c([N+](=O)[O-])c1 (stereo not drawn) | ? | -1 | 6% | -1% | -36 | 2
CCOc1ccc(N2C(=O)CC(Sc3nc(C)cc(C)n3)C2=O)cc1 (stereo not drawn) | 10% | 6 | 35% | 10% | -8 | -2
c1ccc(-c2nc(N3CCN(c4ccccc4)CC3)nc(-n3ccnc3)n2)cc1 | ? | -7 | ? | 4.1µM* | -9 | -32

Assay outcomes (PubChem)
